Reference: PubChem BioAssay (NCI)
This is part of a sample that, as a whole, favours compounds with a hit. Of some 79,000 tested, about 15% had one in any assay. The source made the active and inactive calls. Cut-off read from the data, not from the text of the source: active = growth inhibition above about 70%; inactive = the rest.

Legend:
[1] = NCI Yeast Anticancer Drug Screen. Data for the mlh1 strain (AID 171);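 note: 0% = growth of vehicle-treated control cultures of the same strain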; conditions: S. cerevisiae mlh1 strain growth inhibition, hits give high values
Method in brief: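 Yeast carrying a defined genetic alteration in DNA damage repair or cell cycle control were exposed to test compounds. Growth inhibition was measured relative to vehicle-treated controls.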

[2] = NCI Yeast Anticancer Drug Screen. Data for the mlh1 rad18 strain (AID 175); conditions: S. cerevisiae mlh1 rad18 strain growth inhibition, hits give high values
Method in brief: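 Growth inhibition of the yeast strain was measured after compound exposure and expressed relative to vehicle-treated controls. The strain carries defined defects in DNA damage repair.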

[3] = NCI Yeast Anticancer Drug Screen. Data for the rad18 strain (AID 177); conditions: S. cerevisiae rad18 mutant growth inhibition, hits give high values
Method in brief: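 Yeast carrying a defined DNA damage repair alteration were exposed to compounds. Growth inhibition was expressed relative to vehicle-treated controls.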

[4] = NCI Yeast Anticancer Drug Screen. Data for the rad52 strain (AID 147);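 note: 0% = growth of vehicle-treated control cultures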; conditions: S. cerevisiae rad52 mutant growth inhibition, hits give high values
Method in brief: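 Yeast strain carrying a DNA damage repair alteration was exposed to test compounds. Growth inhibition was measured relative to vehicle-treated controls.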

[5] = NCI Yeast Anticancer Drug Screen. Data for the wt1 strain (AID 149);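 note: 0% = growth of vehicle-treated wt1 cultures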; conditions: S. cerevisiae wt1 strain (SPY 50644) growth inhibition, hits give high values
Method in brief: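 Readout: yeast growth inhibition, normalised to vehicle controls, in the wt1 strain exposed to test compounds.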

[6] = NCI Yeast Anticancer Drug Screen. Data for the rad50EPP+ strain (AID 151);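 note: 0% = growth of vehicle-treated control cultures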; conditions: S. cerevisiae rad50 mutant strain, hits give high values
Method in brief: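 Yeast strain carrying rad50 alteration (rad50EPP+) exposed to compounds; growth inhibition measured relative to vehicle-treated controls.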

[7] = NCI Yeast Anticancer Drug Screen. Data for the rad50 strain (AID 155);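 note: 0% = growth of vehicle-only cultures of the same strain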; conditions: S. cerevisiae rad50 strain growth inhibition, hits give high values
Method in brief: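 Compounds were tested on a yeast strain with an engineered DNA damage repair alteration; the reported value is growth inhibition normalised to vehicle treatment.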

[8] = NCI Yeast Anticancer Drug Screen. Data for the mec2-1 strain (AID 157); conditions: S. cerevisiae mec2-1 strain, hits give high values
Method in brief: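 mec2-1 yeast strain, carrying an alteration in DNA damage repair or cell cycle control, was exposed to compounds; growth inhibition was measured relative to vehicle-treated controls.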

[9] = NCI Yeast Anticancer Drug Screen. Data for the rad14 strain (AID 159);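 note: 0% = growth of vehicle-treated control cultures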; conditions: S. cerevisiae rad14 strain growth inhibition, hits give high values
Method in brief: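 Compound-treated yeast with a defined DNA-repair lesion; growth inhibition normalised to vehicle-treated cultures.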

[10] = NCI Yeast Anticancer Drug Screen. Data for the sgs1 mgt1 strain (AID 161);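 note: 0% = growth of cultures given vehicle only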; conditions: S. cerevisiae sgs1 mgt1 strain, hits give high values
Method in brief: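 Growth of a repair-deficient yeast mutant was monitored after compound treatment and expressed as inhibition relative to vehicle-treated cultures.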

[11] = NCI Yeast Anticancer Drug Screen. Data for the cln2 rad14 strain (AID 165);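 note: 0% = growth equal to vehicle treated cultures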; conditions: S. cerevisiae cln2 rad14 strain, hits give high values
Method in brief: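 Yeast carrying cln2 and rad14 alterations (cell cycle control and DNA damage repair) were exposed to compounds. Growth inhibition was measured against vehicle-treated controls.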

[12] = NCI Yeast Anticancer Drug Screen. Data for the bub3 strain (AID 167); conditions: S. cerevisiae bub3 mutant strain, hits give high values
Method in brief: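 Growth of a checkpoint-deficient yeast mutant is measured after compound exposure. Values represent inhibition relative to vehicle.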

[13] = NCI Yeast Anticancer Drug Screen. Data for the sgs1 strain (AID 173);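 note: 0% = growth of vehicle-only control cultures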; conditions: S. cerevisiae sgs1 mutant, hits give high values
Method in brief: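 Yeast mutant strains carrying defined defects in DNA damage repair or cell cycle control were exposed to test compounds. Growth inhibition was scored against vehicle-treated controls.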

[14] = NCI Yeast Anticancer Drug Screen. Data for the wt2 strain (AID 169);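 note: 0% = growth of vehicle-treated yeast cultures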; conditions: S. cerevisiae wt2 strain growth inhibition, hits give high values
Method in brief: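 Yeast cells were exposed to test compounds, and growth inhibition was measured relative to vehicle-treated controls.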

[15] = NCI Yeast Anticancer Drug Screen. Data for the CLN2oe strain (AID 163);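 note: 0% = growth of vehicle-only control cultures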; conditions: S. cerevisiae CLN2oe strain, hits give high values
Method in brief: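 Yeast cells carrying a defined cell-cycle control alteration were exposed to test compounds. Growth inhibition was scored against vehicle-treated control cultures.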

[16] = at 5.0 µM (retest, dose inferred, filed as 0.5)
[17] = at 50.0 µM (retest, dose inferred, filed as 5.0)

Measured: growth inhibition

C/C(=N\NC(=S)NC1CCCC1)c1ccccn1
active: [1]; at 3.7 µM 71% | [1]; at 11.0 µM 98% | [1]; at 33.0 µM 98% | [1]; at 100.0 µM 98% | [2]; [17] 98% | [2]; at 50.0 µM 91.5% | [3]; at 3.7 µM 79% | [3]; at 11.0 µM 98% | [3]; at 33.0 µM 99% | [3]; at 100.0 µM 95%
inactive: [1]; at 1.2 µM -3% | [2]; [16] 13% | [3]; at 1.2 µM -5%

Cc1ccc(S(=O)(=O)N(C)c2ccc(Cl)cc2C2=NCCc3ccccc32)cc1
inactive: [4]; at 1.2 µM 2% | [4]; at 3.7 µM -8% | [4]; at 11.0 µM -6% | [4]; at 33.0 µM 3% | [5]; at 1.2 µM -2% | [5]; at 3.7 µM -19% | [5]; at 11.0 µM -12% | [5]; at 33.0 µM -6% | [6]; at 1.2 µM -8% | [6]; at 3.7 µM -9% | [6]; at 11.0 µM -14% | [6]; at 33.0 µM -9% | [6]; at 100.0 µM -8% | [7]; at 1.2 µM 0% | [7]; at 3.7 µM 5% | [7]; [16] 47% | [7]; at 11.0 µM 11% | [7]; at 33.0 µM 3% | [7]; [17] 56% | [8]; at 1.2 µM -7% | [8]; at 3.7 µM -26% | [8]; [16] 39% | [8]; at 11.0 µM -18% | [8]; at 33.0 µM -3% | [8]; [17] 61% | [9]; at 1.2 µM -23% | [9]; at 3.7 µM -40% | [9]; at 11.0 µM -28% | [9]; at 33.0 µM -15% | [10]; [16] 7% | [11]; [16] 51% | [12]; at 1.2 µM -16% | [12]; at 3.7 µM -9% | [12]; [16] 52% | [12]; at 11.0 µM 1% | [12]; at 33.0 µM 7% | [1]; at 1.2 µM -21% | [1]; at 3.7 µM -21% | [1]; at 11.0 µM -17% | [1]; at 33.0 µM 14% | [13]; at 1.2 µM -15% | [13]; at 3.7 µM -20% | [13]; at 11.0 µM -11% | [13]; at 33.0 µM 6% | [2]; [16] 45% | [2]; [17] 55%
active: [4]; at 100.0 µM 95% | [5]; at 100.0 µM 95% | [7]; at 50.0 µM 89% | [7]; at 100.0 µM 94% | [8]; at 50.0 µM 91.7% | [8]; at 100.0 µM 95% | [9]; at 100.0 µM 94% | [10]; [17] 94% | [10]; at 50.0 µM 93.1% | [11]; [17] 98% | [11]; at 50.0 µM 90% | [12]; [17] 95% | [12]; at 50.0 µM 91.6% | [12]; at 100.0 µM 95% | [1]; at 100.0 µM 96% | [13]; at 100.0 µM 93% | [2]; at 50.0 µM 90.4%

OCCNCCOc1ccc(/C(=C(/Cl)c2ccccc2)c2ccccc2)cc1
inactive: [4]; at 1.2 µM -38% | [4]; at 3.7 µM -36% | [4]; at 11.0 µM -20% | [5]; at 1.2 µM -25% | [5]; at 3.7 µM -26% | [5]; at 11.0 µM -3% | [6]; at 1.2 µM -34% | [6]; at 3.7 µM -28% | [6]; at 11.0 µM -56% | [7]; at 1.2 µM 12% | [7]; at 3.7 µM 1% | [7]; [16] 40% | [7]; at 11.0 µM 29% | [8]; at 1.2 µM -28% | [8]; at 3.7 µM -32% | [8]; [16] 3% | [8]; at 11.0 µM -2% | [9]; at 1.2 µM -9% | [9]; at 3.7 µM -8% | [10]; [16] 36% | [11]; [16] 59% | [12]; at 1.2 µM -8% | [12]; at 3.7 µM -5% | [12]; [16] 32% | [12]; at 11.0 µM 13% | [14]; at 1.2 µM -47% | [14]; at 3.7 µM -48% | [14]; at 11.0 µM -6% | [13]; at 1.2 µM -15% | [13]; at 3.7 µM -23% | [13]; at 11.0 µM 32% | [2]; [16] 43% | [3]; at 1.2 µM -8% | [3]; at 3.7 µM -6% | [3]; at 11.0 µM 24%
active: [4]; at 33.0 µM 98% | [4]; at 100.0 µM 97% | [5]; at 33.0 µM 98% | [5]; at 100.0 µM 97% | [6]; at 33.0 µM 70% | [6]; at 100.0 µM 98% | [7]; at 33.0 µM 98% | [7]; [17] 98% | [7]; at 50.0 µM 87.1% | [7]; at 100.0 µM 97% | [8]; at 33.0 µM 98% | [8]; [17] 99% | [8]; at 50.0 µM 94.3% | [8]; at 100.0 µM 97% | [9]; at 11.0 µM 76% | [9]; at 33.0 µM 98% | [9]; at 100.0 µM 97% | [10]; [17] 98% | [10]; at 50.0 µM 93.8% | [11]; [17] 98% | [11]; at 50.0 µM 93.2% | [12]; at 33.0 µM 99% | [12]; [17] 99% | [12]; at 50.0 µM 92.7% | [12]; at 100.0 µM 97% | [14]; at 33.0 µM 98% | [14]; at 100.0 µM 97% | [13]; at 33.0 µM 98% | [13]; at 100.0 µM 98% | [2]; [17] 99% | [2]; at 50.0 µM 90% | [3]; at 33.0 µM 98% | [3]; at 100.0 µM 98%

CCCCCC(=O)c1ccc(O)cc1O
active: [4]; at 33.0 µM 90% | [4]; at 100.0 µM 98% | [5]; at 33.0 µM 91% | [5]; at 100.0 µM 99% | [6]; at 100.0 µM 98% | [7]; [16] 92% | [7]; at 33.0 µM 91% | [7]; [17] 98% | [7]; at 50.0 µM 89.2% | [7]; at 100.0 µM 97% | [8]; [16] 91% | [8]; at 33.0 µM 95% | [8]; [17] 99% | [8]; at 50.0 µM 91.8% | [8]; at 100.0 µM 99% | [9]; at 33.0 µM 90% | [9]; at 100.0 µM 98% | [10]; [17] 92% | [15]; at 33.0 µM 86% | [15]; at 100.0 µM 99% | [11]; [17] 90% | [12]; at 33.0 µM 93% | [12]; [17] 92% | [12]; at 100.0 µM 99% | [14]; at 33.0 µM 87% | [14]; at 100.0 µM 99% | [1]; at 33.0 µM 90% | [1]; at 100.0 µM 95% | [3]; at 33.0 µM 92% | [3]; at 100.0 µM 98%
inactive: [4]; at 1.2 µM -14% | [4]; at 3.7 µM 1% | [4]; at 11.0 µM 10% | [5]; at 1.2 µM -14% | [5]; at 3.7 µM -18% | [5]; at 11.0 µM -6% | [6]; at 1.2 µM 15% | [6]; at 3.7 µM 23% | [6]; at 11.0 µM 33% | [6]; at 33.0 µM 59% | [7]; at 1.2 µM -7% | [7]; at 3.7 µM -4% | [7]; at 11.0 µM 2% | [8]; at 1.2 µM -7% | [8]; at 3.7 µM -6% | [8]; at 11.0 µM 10% | [9]; at 1.2 µM -9% | [9]; at 3.7 µM -5% | [9]; at 11.0 µM -3% | [10]; [16] -5% | [15]; at 1.2 µM -3% | [15]; at 3.7 µM 8% | [15]; at 11.0 µM 1% | [11]; [16] 37% | [12]; at 1.2 µM 8% | [12]; at 3.7 µM 14% | [12]; [16] 33% | [12]; at 11.0 µM 40% | [14]; at 1.2 µM -3% | [14]; at 3.7 µM -4% | [14]; at 11.0 µM -18% | [1]; at 1.2 µM 7% | [1]; at 3.7 µM 10% | [1]; at 11.0 µM 20% | [3]; at 1.2 µM -17% | [3]; at 3.7 µM 3% | [3]; at 11.0 µM 9%
